# According to PubChem BioAssay (EPA / NIEHS):
# Results filed as inconclusive are left out. Active and inactive are the calls of the source. How the source made its calls, unless noted: active means hit-call score of the fitted dose curve at least 0.9, where 1 is the maximum; inactive means score below 0.9.
# What was measured:
# [1] = CCTE_Shafer_MEA_acute_spike_number: CCTE's Neural Acute Assay for Total Number of Spikes, Shafer Lab (AID 2284008);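 on AC50: curve fitted for decrease in spike count so AC50 reflects inhibitors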
# How it was run: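 Rat primary cortical neurons on 48-well MEA plates, DIV 13 or 15, at 37 C. 40 min baseline then 40 min with compound (0.03-40 uM); spikes detected at 8x rms noise, expressed as percent change from baseline.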
# [2] = CCTE_Shafer_MEA_acute_firing_rate_mean: CCTE's Neural Acute Assay for Mean Firing Rate, Shafer Lab (AID 2284009);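 further: analyzed for loss of signal so actives lower firing rate relative to DMSO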
# How it was run: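 Percent change in well-mean firing rate was derived from extracellular spikes detected at 8x rms noise (300-5000 Hz band-pass) before and after a 40-min compound exposure. Cultures were primary rat cortical neurons, tested at 0.03-40 uM.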
# [3] = CCTE_Harrill_HTTr_Viability_MCF7: CCTE's 6-hour Cell Viability Assessment for the High-Throughput Transcriptomics (HTTr) Platform, in MCF-7 cells cultured in DMEM + 10% fetal bovine serum, Harrill Lab (AID 2284010)
# How it was run: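 Membrane integrity was scored by high-content imaging of propidium iodide dye exclusion after a 6 h exposure across an eight-point dilution series. Data were fitted bidirectionally relative to DMSO as negative control and baseline.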
# [4] = CCTE_Harrill_HTTr_Apoptosis_MCF7: CCTE's 6-hour Apoptosis Assessment for the High-Throughput Transcriptomics (HTTr) Platform, in MCF-7 cells cultured in DMEM + 10% fetal bovine serum, Harrill Lab (AID 2284011)
# How it was run: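 MCF-7 cells in DMEM + 10% FBS exposed 6 h to chemicals over an eight-point dilution series. Caspase-3/7 activation imaged by high-content CellEvent Green staining; fitted bidirectionally versus DMSO.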
# [5] = CCTE_Harrill_HTTr_CellCount_MCF7: CCTE's Cell Proliferation Assessment for the High-Throughput Transcriptomics (HTTr) Platform, Harrill Lab (AID 2284012; active means hit-call score of the fitted dose curve at least 0.9, where 1 is the maximum;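 further: cells exposed to compound for six hours; intended direction is loss of nuclei count meaning fewer cells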)
# How it was run: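 MCF-7 cells were exposed for 6 h to an eight-point dilution series; Hoechst-labeled nuclei were counted by high content imaging. Curves were fitted bidirectionally against DMSO as negative control and baseline, with signal loss indicating reduced cell count.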
# [6] = CCTE_Shafer_MEA_acute_burst_number: CCTE's Neural Acute Assay for Single-Electrode Bursts, Shafer Lab (AID 2284013)
# How it was run: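 Spontaneous network activity of primary rat cortical neurons was recorded extracellularly on microelectrode arrays at 37 C, with 40-min periods before and during exposure to 0.03-40 uM compound on DIV 13 or 15.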
# [7] = CCTE_Shafer_MEA_acute_burst_duration_mean: CCTE's Neural Acute Assay for Mean Burst Duration, Shafer Lab (AID 2284014);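 further: hits are decreases in mean burst duration relative to DMSO controls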
# How it was run: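 Read-out is the per-well percent change in mean burst duration (first to last spike within a single-electrode burst) between 40-min recordings before and after compound. Cultures were primary rat cortical neurons on MEAs, dosed at 0.03-40 uM on DIV 13 or 15.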
# [8] = CCTE_Shafer_MEA_acute_per_burst_spike_number_mean: CCTE's Neural Acute Assay for Average Number of Spikes Per Burst, Shafer Lab (AID 2284015);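 further: hits are decreases in mean spikes per burst versus baseline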
# How it was run: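 Percent change in mean spikes per single-electrode burst is compared between a 40 min baseline and a 40 min recording with compound (0.03-40 uM). Cultures were rat cortical neurons on MEA plates at DIV 13 or 15, recorded at 37 C, with DMSO as the negative control.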
# [9] = CCTE_Shafer_MEA_acute_interburst_interval_mean: CCTE's Neural Acute Assay for Mean Interburst Interval, Shafer Lab (AID 2284016);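 further: percent change of mean interburst interval versus each well's own pre-dose baseline; curves fitted for decrease in interburst interval relative to DMSO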
# How it was run: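 Percent change in mean single-electrode interburst interval was calculated per well from 40 min recordings before and after compound (0.03-40 uM). Recordings were made at 37 C on rat cortical cultures at DIV 13 or 15, with spikes detected at 8x rms threshold.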
# [10] = CCTE_Shafer_MEA_acute_burst_percentage_mean: CCTE's Neural Acute Assay for Percentage of Spikes in a Burst, Shafer Lab (AID 2284017);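 on AC50: curve fitted for loss of signal so potency reflects decreased burst percentage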
# How it was run: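 Well-level mean burst percentage from a 40-min recording after compound (0.03-40 uM) expressed as percent change from a 40-min baseline at 37C. Cultures: primary rat cortical neurons on MEA, dosed on DIV 13 or 15; fitted downward relative to DMSO.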
# [11] = CCTE_Shafer_MEA_acute_burst_percentage_std: CCTE's Neural Acute Assay for Standard Deviation of Burst Percentage, Shafer Lab (AID 2284018);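 further: fitted in the negative direction so actives lower burst percentage SD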
# How it was run: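 Value is percent change from baseline in the across-electrode SD of spikes-in-bursts percentage, wells with >/= 10 active electrodes. Acute 40-min exposure to 0.03-40 uM on DIV 13 or 15 rat cortical cultures, recorded at 37 C after 40-min baseline.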
# [12] = CCTE_Shafer_MEA_acute_per_network_burst_spike_number_mean: CCTE's Neural Acute Assay for Average Number of Spikes in a Network Burst, Shafer Lab (AID 2284019)
# How it was run: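 Read-out is mean spike count per network burst, taken as percent change between a 40-min pre-exposure and a 40-min post-exposure recording per well. Rat primary cortical neurons on MEAs at 37 C, DIV 13 or 15; compounds at 0.03-40 uM.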
# [13] = CCTE_Shafer_MEA_acute_per_network_burst_spike_number_std: CCTE's Neural Acute Assay for Standard Deviation of Number of Spikes in a Network Burst, Shafer Lab (AID 2284020);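 further: fitted for decrease in spike-number SD versus DMSO so actives lower it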
# How it was run: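 Spontaneous network activity of primary rat cortical neurons is recorded extracellularly before and after a 40-min compound exposure (0.03-40 uM) at 37 C. The endpoint is the well's percent change in burst spike-number SD.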
# [14] = CCTE_Shafer_MEA_acute_per_network_burst_electrodes_number_mean: CCTE's Neural Acute Assay for Mean Number of Electrodes in a Network Burst, Shafer Lab (AID 2284021);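 further: curves fitted for decreases only so hits reduce electrodes per burst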
# How it was run: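 Rat primary cortical neurons on 48-well MEAs, DIV 13 or 15, were treated at 0.03-40 uM. Spikes were detected at 8x rms noise and recorded at 37 C. The mean electrodes per network burst in a 40 min exposure recording was expressed as percent change from a 40 min baseline.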
# [15] = CCTE_Simmons_MITO_max_resp_rate: CCTE's HepG2 Seahorse XF Respirometric Screening Assay at Maximal Respiratory State [uncoupled], Simmons Lab (AID 2284002); conditions: actives raise or lower the signal
# How it was run: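 HepG2 oxygen consumption measured on Seahorse XF after FCCP uncoupling, following test compound injection; 7 concentrations from 125 nM to 100 uM final. Readings every 6 min over 72 min, three biological replicates; bidirectional fit versus DMSO.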
# [16] = CCTE_Simmons_MITO_inhib_resp_rate: CCTE's HepG2 Seahorse XF Respirometric Screening Assay at Inhibited Respiratory State [full ETC block], Simmons Lab (AID 2284006); conditions: actives raise or lower the signal
# How it was run: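 HepG2 cells on Seahorse XF96; oxygen consumption measured after test compound, then FCCP, then rotenone/antimycin A injections over 72 min. Test chemicals at 7 concentrations, 125 nM–100 uM final. OCR fitted bidirectionally versus DMSO.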
# [17] = CCTE_Simmons_MITO_viability: CellTiter-Glo Viability Assessment for CCTE's HepG2 Seahorse XF Respirometric Screening Assay [post-hoc], Simmons Lab (AID 2284007; active means hit-call score of the fitted dose curve at least 0.9, where 1 is the maximum)
# How it was run: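 HepG2 cells from the Seahorse XF respirometry run were exposed 90 min to a 7-point series, 125 nM–100 uM final, DMSO vehicle; ATP content then read by luciferase luminescence. Three biological replicates, technical singles; loss of signal fitted versus DMSO.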
structure (smiles),measurement,setting,value
CN/C(=N\[N+](=O)[O-])NCc1cnc(Cl)s1,outcome,[1],inactive
same,outcome,[2],inactive
same,outcome,[3],inactive
same,outcome,[4],inactive
same,outcome,[5],inactive
same,outcome,[6],inactive
same,outcome,[7],inactive
same,outcome,[8],inactive
same,outcome,[9],inactive
same,outcome,[10],inactive
same,outcome,[11],inactive
same,outcome,[12],inactive
same,outcome,[13],inactive
same,outcome,[14],inactive
Cn1c(-c2ccccc2)cc(-c2ccccc2)[n+]1C,AC50,[15],20 µM (active)
same,outcome,[16],inactive
same,outcome,[17],inactive
same,AC50,[1],1.05 µM (active)
same,AC50,[2],1.05 µM (active)
same,outcome,[3],inactive
same,outcome,[4],inactive
same,outcome,[5],inactive
same,AC50,[6],1.15 µM (active)
same,outcome,[7],inactive
same,outcome,[8],inactive
same,AC50,[10],31.4 µM (active)
same,outcome,[11],inactive
same,outcome,[12],inactive
same,outcome,[13],inactive
same,AC50,[14],20 µM (active)
OC(c1ccc(Cl)cc1)(c1ccc(Cl)cc1)C(Cl)(Cl)Cl,AC50,[1],1.83 µM (active)
same,AC50,[2],2.15 µM (active)
same,AC50,[3],38.6 µM (active)
same,outcome,[4],inactive
same,outcome,[5],inactive
same,AC50,[6],2.08 µM (active)
same,outcome,[7],inactive
same,outcome,[8],inactive
same,outcome,[9],inactive
same,AC50,[10],4.81 µM (active)
same,outcome,[11],inactive
same,outcome,[12],inactive
same,AC50,[13],20 µM (active)
same,AC50,[14],20 µM (active)
